Our source for the residual activity values is ChEMBL document CHEMBL2218924, “A broad activity screen in support of a chemogenomic map for kinase signalling research and drug discovery” (Biochem J, 2013).

For experiment [1], the target named is T1, cGMP-dependent protein kinase 1 (Homo sapiens) (UniProt Q13976).
T1 sequence (whole entry): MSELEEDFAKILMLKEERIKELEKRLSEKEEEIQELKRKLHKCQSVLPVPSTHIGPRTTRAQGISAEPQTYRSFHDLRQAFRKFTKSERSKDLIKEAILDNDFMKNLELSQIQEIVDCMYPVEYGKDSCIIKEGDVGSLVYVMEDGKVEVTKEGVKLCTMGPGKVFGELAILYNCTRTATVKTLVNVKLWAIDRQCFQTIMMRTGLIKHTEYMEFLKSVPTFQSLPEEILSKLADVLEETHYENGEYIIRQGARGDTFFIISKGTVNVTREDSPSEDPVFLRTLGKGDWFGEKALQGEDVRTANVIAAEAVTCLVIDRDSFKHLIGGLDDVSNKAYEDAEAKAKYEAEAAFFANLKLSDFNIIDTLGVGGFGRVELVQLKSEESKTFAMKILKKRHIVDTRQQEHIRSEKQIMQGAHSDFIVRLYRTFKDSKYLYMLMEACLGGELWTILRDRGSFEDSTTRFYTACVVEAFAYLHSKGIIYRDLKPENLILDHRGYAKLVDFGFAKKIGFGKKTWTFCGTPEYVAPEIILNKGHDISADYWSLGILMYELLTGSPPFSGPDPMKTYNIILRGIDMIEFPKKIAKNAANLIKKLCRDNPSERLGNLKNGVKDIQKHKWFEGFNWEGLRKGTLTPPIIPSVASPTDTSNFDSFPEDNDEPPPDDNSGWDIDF
The settings on record: at 1 µM.

Experiment [2] deals with T1, cGMP-dependent protein kinase 1 (Homo sapiens). The settings on record: at 10 µM.
The target is the same in experiment [3]. The settings on record: at 1 µM. This is another data set of the same source.
Experiment [4] has the same target. The settings on record: at 10 µM. This is another data set of the same source.
Experiment [5] has as its target T2, MAP kinase-activated protein kinase 5 (Homo sapiens) (UniProt Q8IW41).
T2 sequence (whole entry): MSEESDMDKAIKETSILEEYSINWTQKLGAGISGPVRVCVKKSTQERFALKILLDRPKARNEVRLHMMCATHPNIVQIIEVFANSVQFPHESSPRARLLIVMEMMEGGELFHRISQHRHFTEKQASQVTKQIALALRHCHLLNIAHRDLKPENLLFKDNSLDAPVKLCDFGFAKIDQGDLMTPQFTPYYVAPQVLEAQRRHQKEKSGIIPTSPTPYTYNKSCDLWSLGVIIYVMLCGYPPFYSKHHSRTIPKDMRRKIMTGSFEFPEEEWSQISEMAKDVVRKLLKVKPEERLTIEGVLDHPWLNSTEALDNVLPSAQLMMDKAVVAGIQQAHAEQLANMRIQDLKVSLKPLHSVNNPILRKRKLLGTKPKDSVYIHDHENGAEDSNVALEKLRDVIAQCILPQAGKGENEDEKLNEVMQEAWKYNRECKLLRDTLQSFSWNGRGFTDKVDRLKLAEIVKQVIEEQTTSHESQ
The settings on record: at 1 µM.

Experiment [6] addresses T2, MAP kinase-activated protein kinase 5 (Homo sapiens). The settings on record: at 10 µM.
Experiment [7] addresses Serine/threonine-protein kinase N2 (Homo sapiens) (UniProt Q16513). The settings on record: at 1 µM.
For experiment [8] the target is unchanged. The settings on record: at 10 µM.
The target in experiment [9] is Tyrosine-protein kinase FRK (Homo sapiens) (UniProt P42685). The settings on record: at 1 µM.
Experiment [10] shares this target. The settings on record: at 10 µM.
Experiment [11] deals with T3, Phosphorylase b kinase gamma catalytic chain, liver/testis isoform (Homo sapiens) (UniProt P15735).
T3 sequence (whole entry): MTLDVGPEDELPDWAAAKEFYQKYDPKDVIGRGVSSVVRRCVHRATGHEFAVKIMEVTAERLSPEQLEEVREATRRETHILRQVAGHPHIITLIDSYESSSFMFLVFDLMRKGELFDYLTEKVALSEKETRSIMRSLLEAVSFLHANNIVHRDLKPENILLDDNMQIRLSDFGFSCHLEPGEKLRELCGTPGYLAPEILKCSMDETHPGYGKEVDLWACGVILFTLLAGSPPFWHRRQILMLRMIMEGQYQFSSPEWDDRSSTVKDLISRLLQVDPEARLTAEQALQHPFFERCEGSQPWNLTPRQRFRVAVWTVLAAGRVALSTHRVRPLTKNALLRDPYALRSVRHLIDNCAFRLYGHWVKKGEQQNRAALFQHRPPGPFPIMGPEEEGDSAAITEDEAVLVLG
The settings on record: at 1 µM.

Experiment [12] addresses T3, Phosphorylase b kinase gamma catalytic chain, liver/testis isoform (Homo sapiens). The settings on record: at 10 µM.
For experiment [13], the target named is Serine/threonine-protein kinase pim-1 (Homo sapiens) (UniProt P11309). The settings on record: at 1 µM.
Experiment [14] shares this target. The settings on record: at 10 µM.
In experiment [15] the target is Serine/threonine-protein kinase pim-2 (Homo sapiens) (UniProt Q9P1W9). The settings on record: at 1 µM.
Experiment [16] shares this target. The settings on record: at 10 µM.
The target of experiment [17] is Serine/threonine-protein kinase pim-3 (Homo sapiens) (UniProt Q86V86). The settings on record: at 1 µM.
The target is the same in experiment [18]. The settings on record: at 10 µM.
Experiment [19] has as its target Serine/threonine-protein kinase PLK1 (Homo sapiens) (UniProt P53350). The settings on record: at 1 µM.
The target is the same in experiment [20]. The settings on record: at 10 µM.

Sequence of Serine/threonine-protein kinase PLK1 (Homo sapiens) (P53350 whole entry): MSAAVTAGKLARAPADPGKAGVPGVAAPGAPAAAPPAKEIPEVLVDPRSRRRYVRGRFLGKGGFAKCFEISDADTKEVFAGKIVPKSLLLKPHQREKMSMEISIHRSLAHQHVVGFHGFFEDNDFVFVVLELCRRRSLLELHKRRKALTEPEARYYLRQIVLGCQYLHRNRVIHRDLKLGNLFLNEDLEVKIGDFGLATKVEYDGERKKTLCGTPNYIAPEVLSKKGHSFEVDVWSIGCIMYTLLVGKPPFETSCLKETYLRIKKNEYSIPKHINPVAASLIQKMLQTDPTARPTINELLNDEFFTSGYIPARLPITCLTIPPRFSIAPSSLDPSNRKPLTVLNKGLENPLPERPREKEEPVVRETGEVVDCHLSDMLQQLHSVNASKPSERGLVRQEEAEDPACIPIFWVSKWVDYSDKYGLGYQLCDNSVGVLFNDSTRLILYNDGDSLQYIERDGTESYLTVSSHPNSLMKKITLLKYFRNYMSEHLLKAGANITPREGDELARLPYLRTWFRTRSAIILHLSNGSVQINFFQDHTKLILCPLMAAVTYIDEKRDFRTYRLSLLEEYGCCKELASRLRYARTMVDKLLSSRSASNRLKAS
Sequence of Serine/threonine-protein kinase N2 (Homo sapiens) (Q16513 whole entry, looked up): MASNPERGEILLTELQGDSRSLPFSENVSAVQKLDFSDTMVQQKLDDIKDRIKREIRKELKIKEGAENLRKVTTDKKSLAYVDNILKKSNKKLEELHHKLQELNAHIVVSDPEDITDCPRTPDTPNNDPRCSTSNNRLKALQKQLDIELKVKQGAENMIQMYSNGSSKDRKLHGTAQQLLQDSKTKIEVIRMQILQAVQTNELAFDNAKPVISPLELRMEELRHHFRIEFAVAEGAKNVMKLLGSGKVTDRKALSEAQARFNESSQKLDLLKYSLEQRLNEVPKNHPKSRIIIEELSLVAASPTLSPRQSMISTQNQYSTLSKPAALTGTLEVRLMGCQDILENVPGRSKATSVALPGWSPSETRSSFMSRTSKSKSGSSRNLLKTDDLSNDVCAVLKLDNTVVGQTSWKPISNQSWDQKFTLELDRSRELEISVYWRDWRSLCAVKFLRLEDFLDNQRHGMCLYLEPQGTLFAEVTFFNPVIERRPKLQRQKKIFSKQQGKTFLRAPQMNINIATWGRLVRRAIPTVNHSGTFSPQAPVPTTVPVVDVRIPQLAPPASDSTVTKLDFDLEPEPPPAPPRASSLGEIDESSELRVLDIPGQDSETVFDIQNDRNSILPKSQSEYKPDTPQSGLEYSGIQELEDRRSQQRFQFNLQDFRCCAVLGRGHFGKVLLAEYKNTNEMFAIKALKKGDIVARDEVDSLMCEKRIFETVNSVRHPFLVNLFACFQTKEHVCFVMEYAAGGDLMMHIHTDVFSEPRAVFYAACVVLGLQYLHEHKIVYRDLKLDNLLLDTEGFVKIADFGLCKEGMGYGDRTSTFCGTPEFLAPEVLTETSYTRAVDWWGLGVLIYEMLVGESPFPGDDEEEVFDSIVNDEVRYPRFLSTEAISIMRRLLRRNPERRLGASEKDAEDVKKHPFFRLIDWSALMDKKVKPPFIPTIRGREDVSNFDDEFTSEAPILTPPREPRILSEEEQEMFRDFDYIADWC
Sequence of Serine/threonine-protein kinase pim-1 (Homo sapiens) (P11309 whole entry, looked up): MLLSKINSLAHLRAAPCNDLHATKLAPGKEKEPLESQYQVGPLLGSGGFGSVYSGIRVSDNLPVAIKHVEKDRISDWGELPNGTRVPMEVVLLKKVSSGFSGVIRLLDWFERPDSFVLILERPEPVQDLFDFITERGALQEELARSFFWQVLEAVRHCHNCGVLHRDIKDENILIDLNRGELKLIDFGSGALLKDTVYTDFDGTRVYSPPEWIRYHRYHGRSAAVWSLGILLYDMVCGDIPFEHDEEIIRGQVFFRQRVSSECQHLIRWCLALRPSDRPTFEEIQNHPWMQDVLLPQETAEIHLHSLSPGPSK
Sequence of Serine/threonine-protein kinase pim-2 (Homo sapiens) (Q9P1W9 whole entry, looked up): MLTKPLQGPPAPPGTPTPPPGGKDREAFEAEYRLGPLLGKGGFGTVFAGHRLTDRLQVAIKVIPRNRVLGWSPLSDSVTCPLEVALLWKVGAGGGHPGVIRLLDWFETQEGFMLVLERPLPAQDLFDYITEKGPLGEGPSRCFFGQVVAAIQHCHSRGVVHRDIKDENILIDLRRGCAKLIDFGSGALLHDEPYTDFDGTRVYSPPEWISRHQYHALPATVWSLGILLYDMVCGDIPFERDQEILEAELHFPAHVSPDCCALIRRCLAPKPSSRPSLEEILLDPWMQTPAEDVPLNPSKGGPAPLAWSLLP
Sequence of Tyrosine-protein kinase FRK (Homo sapiens) (P42685 whole entry): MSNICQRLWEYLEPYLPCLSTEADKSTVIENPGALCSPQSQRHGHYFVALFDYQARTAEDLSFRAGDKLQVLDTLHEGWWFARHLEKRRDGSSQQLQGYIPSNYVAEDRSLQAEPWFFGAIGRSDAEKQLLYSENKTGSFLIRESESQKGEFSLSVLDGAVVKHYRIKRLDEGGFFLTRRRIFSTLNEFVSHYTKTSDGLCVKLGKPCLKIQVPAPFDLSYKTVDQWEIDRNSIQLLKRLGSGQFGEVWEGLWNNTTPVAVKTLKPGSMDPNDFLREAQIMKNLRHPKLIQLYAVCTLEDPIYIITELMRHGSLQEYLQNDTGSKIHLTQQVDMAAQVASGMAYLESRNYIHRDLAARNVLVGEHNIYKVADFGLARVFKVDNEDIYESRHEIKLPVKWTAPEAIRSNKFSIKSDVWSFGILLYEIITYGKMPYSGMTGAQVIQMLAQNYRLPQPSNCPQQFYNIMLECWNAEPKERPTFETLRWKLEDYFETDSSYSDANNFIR

Turning to `Ic1cccc(CSc2nnc(-c3ccncc3)o2)c1`, the residual activity in [1] came out at 105%; in experiment [2], 96%; in [3], 88%; in experiment [4] it was 49%; in experiment [5], 105%; in [6], 117%. The residual activity in [7] was 83%; in experiment [8], 70%; in experiment [9], 77%; in [10], 78%; in [11] it was 106%; in [12] it was 84%. Besides, the residual activity stood at 104% in experiment [13]; 73% in experiment [14]; 93% in experiment [15]; 86% in experiment [16]; 78% in experiment [17]; 84% in experiment [18]. The residual activity in experiment [19] came to 72%; in experiment [20], 74%.

In the case of `O=C1NC(=O)c2c1c1c3ccccc3[nH]c1c1[nH]c3cc(Br)ccc3c21`, the residual activity in [1] came out at 99%; in experiment [2] it was 113%; in experiment [3], 92%; in experiment [4], 83%; in experiment [5] it was 105%; in [6], 106%. Further, the residual activity in experiment [7] turned out to be 87%; in experiment [8], 84%; in [9], 94%; in [10], 90%; in experiment [11] it was 114%; in experiment [12], 71%. For the same compound, the residual activity was 28% in experiment [13]; 13% in [14]; 27% in experiment [15]; 6% in [16]; 29% in experiment [17]; 14% in [18]. In addition, the residual activity in experiment [19] and in experiment [20] was 90% throughout.

On to `O=C1NC(=O)c2cc(Nc3ccc(F)cc3)c(Nc3ccc(F)cc3)cc21`, for which the residual activity in experiment [1] was 98%; in experiment [2], 97%; in experiment [3], 92%; in [4] it was 73%; in experiment [5], 74%; in [6], 39%. Also, the residual activity came out at 90% in [7]; 84% in experiment [8]; 83% in experiment [9]; 41% in experiment [10]; 93% in experiment [11]; 86% in experiment [12]. Moreover, the residual activity in experiment [13] came to 49%; in experiment [14] it was 11%; in experiment [15], 91%; in experiment [16] it was 31%; in [17], 94%; in experiment [18], 93%. In addition, the residual activity turned out to be 95% in experiment [19] and 69% in [20].

On to `O=C(O)c1ccc2c3c1cccc3c(=O)n1c3ccccc3nc21`, for which the residual activity was 95% in [1]; 97% in experiment [2]; 98% in [3]; 83% in experiment [4]; 81% in experiment [5]; 62% in experiment [6]. Moreover, the residual activity in [7] is 96%; in experiment [8] it was 86%; in [9], 95%; in experiment [10], 90%; in experiment [11] it was 95%; in experiment [12], 72%. Moreover, the residual activity in [13] amounted to 58%; in experiment [14] it was 23%; in experiment [15], 14%; in experiment [16], 0%; in [17] it was 15%; in experiment [18], 1%. Moreover, the values for the residual activity in [19] and in experiment [20] were 92% and 94%, respectively.

On to `CC[n+]1c(/C=C/N(C)c2ccccc2)n(-c2ccccc2)c2ccc(-c3nc4ccccc4s3)cc21`, for which the residual activity in experiment [1] worked out at 105%; in [2], 80%; in experiment [3], 87%; in experiment [4], 60%; in experiment [5], 104%; in [6], 133%. Moreover, the residual activity in experiment [7] amounted to 94%; in [8], 77%; in [9], 108%; in experiment [10], 123%; in experiment [11], 93%; in experiment [12], 63%. The residual activity in experiment [13] is 94%; in experiment [14] it was 85%; in experiment [15] it was 101%; in experiment [16], 136%; in experiment [17] it was 105%; in experiment [18] it was 107%. For the same compound, the results for the residual activity in experiment [19] and in [20] were 123% and 90%, respectively.

For the compound `COc1cc2ncnc(Nc3ccc(Oc4ccccc4)cc3)c2cc1OC`, the residual activity in experiment [1] is 119%; in experiment [2] it was 143%; in [3], 76%; in [4], 110%; in experiment [5] it was 120%; in [6], 118%. In addition, the residual activity in [7] amounted to 91%; in [8] it was 120%; in experiment [9], 39%; in experiment [10] it was 7%; in [11], 95%; in experiment [12], 123%. Besides, the residual activity in experiment [13] is 81%; in experiment [14] it was 132%; in experiment [15], 135%; in experiment [16] it was 142%; in experiment [17] it was 95%; in [18], 93%. The residual activity in experiment [19] worked out at 74%; in [20] it was 72%.

On to `Oc1n[nH]c2nnc(-c3c(-c4ccccc4)nn4ccccc34)cc12`, for which the residual activity was 99% in experiment [1]; 100% in experiment [2]; 89% in experiment [3]; 78% in experiment [4]; 115% in experiment [5]; 112% in [6]. The residual activity in experiment [7] is 86%; in experiment [8], 86%; in experiment [9], 88%; in [10], 92%; in experiment [11], 116%; in [12], 111%. Also, the residual activity is 84% in experiment [13]; 89% in experiment [14]; 123% in [15]; 84% in experiment [16]; 85% in experiment [17]; 84% in experiment [18]. Besides, the figures for the residual activity in experiment [19] and in experiment [20] were 75% and 83%, respectively.
